This passage reports composite z-score and z-score results from PubChem BioAssay.

Activity calls are given as the source filed them.

Test [1] has as its system Plasmodium falciparum Sir2 (PF13_0152, Sir2A). Kind of test: pfSir2 binders on small-molecule microarrays, primary screen, biochemical, small-molecule microarray, 635 nm fluorescence (AID 1098).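 Further: score merges spot fluorescence intensity with its signal-to-noise ratio.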 The note with it: small-molecule microarray binding, fluorescence 635 nm; higher = more signal.
Test [2] in a line: small-molecule microarray binders of probe aDKK1, primary screen, biochemical, biotinylated probe, 635/667 nm fluorescence (AID 1099).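 Further: score merges 667nm spot fluorescence with signal to noise across triplicate slides.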 The note with it: higher = more signal.
Test [3] is described as follows: small-molecule microarray binders of probe aCHRDL2, primary screen, biochemical, biotinylated probe, 635/667 nm fluorescence (AID 1100). The note with it: higher = more signal.
Test [4] in a line: splicing luciferase reporter signal modulators, primary screen, spliceosome inhibition project, cell-based, HEK293, splice +/- reporter (AID 1101).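 Further: HEK293 cells carrying a splicing-competent luciferase reporter gene; test concentration not given here.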 Conditions: luminescence, 24 h, higher = more signal, called active from +8 up or from −8 down.
The target in test [5] is Fibroblast growth factor 10 (Homo sapiens) (UniProt O15520). Kind of test: FGF10 binders on small-molecule microarrays, primary screen, biochemical, small-molecule microarray, 635 nm fluorescence (AID 1102). Conditions: FGF10 binding, fluorescence 635 nm, higher = more signal.
Sequence of Fibroblast growth factor 10 (Homo sapiens) (O15520 whole entry, looked up): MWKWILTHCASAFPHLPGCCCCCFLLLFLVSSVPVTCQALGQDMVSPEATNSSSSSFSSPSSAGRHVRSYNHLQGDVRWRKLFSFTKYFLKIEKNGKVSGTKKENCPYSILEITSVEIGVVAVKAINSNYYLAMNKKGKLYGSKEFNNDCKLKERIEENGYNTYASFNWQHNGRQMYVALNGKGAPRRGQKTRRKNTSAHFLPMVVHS
Test [6] deals with glycogen synthase kinase-3 (GSK3A per assay name; protocol says GSK3B). Kind of test: GSK3 binders on small-molecule microarrays, primary screen, biochemical, small-molecule microarray, 635 nm fluorescence, GSK3A (AID 1103). Further: the record names both GSK3A and GSK3B. Conditions: small-molecule microarray binding, fluorescence 635 nm; higher = more signal.
Test [7] deals with Epidermal growth factor receptor (Homo sapiens) (UniProt P00533). As to the kind of experiment: EGFR binders on small-molecule microarrays, primary screen, biochemical, small-molecule microarray, 635 nm fluorescence (AID 1104).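 Further: score merges 667 nm emission intensity with spot signal to noise over triplicate slides.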 Conditions: EGFR binding, higher = more signal.
Sequence of Epidermal growth factor receptor (Homo sapiens) (P00533 whole entry, looked up): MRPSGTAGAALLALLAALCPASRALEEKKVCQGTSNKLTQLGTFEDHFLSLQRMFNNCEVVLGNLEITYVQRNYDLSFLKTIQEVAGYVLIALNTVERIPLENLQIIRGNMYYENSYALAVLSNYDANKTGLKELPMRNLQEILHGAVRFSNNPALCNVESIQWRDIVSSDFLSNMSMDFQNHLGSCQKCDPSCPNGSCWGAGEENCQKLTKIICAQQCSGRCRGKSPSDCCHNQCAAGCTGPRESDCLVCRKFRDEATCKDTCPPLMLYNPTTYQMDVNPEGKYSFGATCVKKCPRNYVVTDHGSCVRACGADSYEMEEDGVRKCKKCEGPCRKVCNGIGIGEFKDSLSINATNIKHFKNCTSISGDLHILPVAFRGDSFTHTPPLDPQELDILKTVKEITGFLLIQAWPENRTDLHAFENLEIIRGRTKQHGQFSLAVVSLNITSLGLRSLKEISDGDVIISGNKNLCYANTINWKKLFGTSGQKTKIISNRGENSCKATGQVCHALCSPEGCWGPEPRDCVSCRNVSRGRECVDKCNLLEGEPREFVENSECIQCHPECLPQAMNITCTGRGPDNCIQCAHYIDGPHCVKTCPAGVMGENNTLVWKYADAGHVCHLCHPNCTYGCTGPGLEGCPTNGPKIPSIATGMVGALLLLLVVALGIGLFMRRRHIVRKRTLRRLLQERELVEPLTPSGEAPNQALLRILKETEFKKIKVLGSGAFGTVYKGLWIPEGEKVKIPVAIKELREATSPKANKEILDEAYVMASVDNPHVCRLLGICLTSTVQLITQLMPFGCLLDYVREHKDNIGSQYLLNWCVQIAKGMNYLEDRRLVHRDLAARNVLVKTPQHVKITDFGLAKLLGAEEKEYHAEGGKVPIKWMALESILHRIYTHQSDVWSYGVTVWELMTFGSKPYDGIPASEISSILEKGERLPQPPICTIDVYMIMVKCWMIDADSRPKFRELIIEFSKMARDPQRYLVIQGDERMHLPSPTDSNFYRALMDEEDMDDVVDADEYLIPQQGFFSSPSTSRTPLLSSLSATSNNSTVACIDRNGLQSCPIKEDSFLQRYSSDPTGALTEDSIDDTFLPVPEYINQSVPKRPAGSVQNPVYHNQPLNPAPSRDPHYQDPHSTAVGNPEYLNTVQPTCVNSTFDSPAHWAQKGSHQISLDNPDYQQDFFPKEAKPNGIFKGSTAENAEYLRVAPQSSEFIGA
Test [8] deals with Follistatin-related protein 3 (Homo sapiens) (UniProt O95633). Kind of test: FSTL3 binders on small-molecule microarrays, primary screen, biochemical, small-molecule microarray, 635 nm fluorescence (AID 1105).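 Further: score merges emission near 667 nm and signal to noise per printed spot across three slides.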 Conditions: FSTL3 binding, higher = more signal.
Sequence of Follistatin-related protein 3 (Homo sapiens) (O95633 whole entry, looked up): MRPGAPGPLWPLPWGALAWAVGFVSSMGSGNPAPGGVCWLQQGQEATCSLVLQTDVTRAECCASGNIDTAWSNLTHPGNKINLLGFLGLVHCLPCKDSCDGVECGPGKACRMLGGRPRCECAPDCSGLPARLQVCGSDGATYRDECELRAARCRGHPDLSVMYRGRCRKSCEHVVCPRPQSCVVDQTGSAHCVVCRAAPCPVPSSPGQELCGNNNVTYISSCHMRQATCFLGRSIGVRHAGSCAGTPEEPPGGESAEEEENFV
Test [9] has as its target Dickkopf-related protein 1 (Homo sapiens) (UniProt O94907). As to the kind of experiment: DKK1 binders on small-molecule microarrays, primary screen, biochemical, small-molecule microarray, 635 nm fluorescence scan (AID 1106).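 Further: score merges emission near 667 nm with signal to noise over three replicate slides.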 The note with it: DKK1 binding, higher = more signal.
Test [10] relates to Inhibin beta A chain (activin A). As to the kind of experiment: INHBA (activin A) binders on microarrays, primary screen, biochemical, small-molecule microarray, 635 nm fluorescence scan (AID 1107).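 Further: mouse activin A protein probed at 4.33 µg/mL on printed slides; score merges bound-protein fluorescence near 667 nm with spot signal-to-noise.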 Conditions: small-molecule microarray binding, higher = more signal.
For test [11], the system named is Human papillomavirus type 1a protein E7 (residues 44-93). Kind of test: HPV1a E7 fragment binders on microarrays, primary screen, biochemical, small-molecule microarray, residues 44-93, 635 nm fluorescence (AID 1108).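 Further: E7 fragment applied at 1 µg/mL in TBST for 1 h at 4 C; score combines spot fluorescence with its signal to noise ratio.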 The note with it: small-molecule microarray binding, fluorescence 635 nm; higher = more signal.
Test [12] in a line: modulators of HCV replicon luciferase signal, primary screen, HCV replication inhibitor project, Huh7 cells, luciferase reporter (AID 1109).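 Further: huh7 hepatoma cells harbouring a luciferase neomycin HCV replicon reporter; luciferase luminescence as measure of HCV replicon replication; test concentration not given here.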 The note with it: 48 h, higher = more signal.
Test [13] has as its target Left-right determination factor 2 (Homo sapiens) (UniProt O00292). As to the kind of experiment: LEFTY2 binders on small-molecule microarrays, primary screen, biochemical, small-molecule microarray, 635 nm fluorescence scan (AID 1110). The note with it: LEFTY2 binding, higher = more signal.
The target of test [14] is Calmodulin-1 (Homo sapiens) (UniProt P0DP23). As to the kind of experiment: CALM1 binders on microarrays, EGTA buffer, profiling panel, biochemical, small-molecule microarray, Cy5-labelled CALM1 (AID 1111).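 Further: labelled calmodulin applied in Tris saline Tween buffer holding calcium plus EGTA and DTT.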 Conditions: Cy5-CALM1 binding fluorescence, higher = more signal.
The target is the same in test [15]. Kind of test: calcium-bound CALM1 binders on microarrays, profiling panel, artefact control for SMM control-protein annotation, biochemical, small-molecule microarray, Cy5-labelled CALM1, plus calcium (AID 1112).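 Further: score merges spot fluorescence with signal to noise from triplicate slides.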 Conditions: Cy5-CALM1 binding fluorescence, higher = more signal.
Test [16] can be described thus: small-molecule microarray binders of probe aWnt5a, primary screen, biochemical, biotinylated probe, 635/667 nm fluorescence (AID 1113).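 Further: score merges 667 nm fluorescence intensity with signal-to-noise per printed feature.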 Conditions: higher = more signal.
Test [17] can be described thus: small-molecule microarray binders of probe aShh, primary screen, biochemical, biotinylated probe, 635/667 nm fluorescence (AID 1114).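 Further: probe is biotin-labelled aShh protein from a stem cell growth factor screen; measures binding of labelled protein to compounds printed on the slide; score merges feature fluorescence at 667 nm with signal-to-noise.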 Conditions: higher = more signal.
Test [18] in a line: small-molecule microarray binders of probe aNog, primary screen, biochemical, biotinylated probe, 635/667 nm fluorescence (AID 1115).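 Further: probe is biotinylated aNog protein used at 0.15 µg/mL for 1 h at 4 C; z-score combines 667 nm fluorescence of each spot with its signal to noise.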 The note with it: higher = more signal.
In test [19] the target is Torsin-1A-interacting protein 1 (Homo sapiens) (UniProt Q5JTV8). Kind of test: LAP1 binders from COS7 cell lysate, primary screen, small-molecule microarray, 635/667 nm fluorescence (AID 1116). The note with it: COS7-hLAP1 lysate binding, 635 nm fluorescence, higher = more signal.
Sequence of Torsin-1A-interacting protein 1 (Homo sapiens) (Q5JTV8 whole entry, looked up): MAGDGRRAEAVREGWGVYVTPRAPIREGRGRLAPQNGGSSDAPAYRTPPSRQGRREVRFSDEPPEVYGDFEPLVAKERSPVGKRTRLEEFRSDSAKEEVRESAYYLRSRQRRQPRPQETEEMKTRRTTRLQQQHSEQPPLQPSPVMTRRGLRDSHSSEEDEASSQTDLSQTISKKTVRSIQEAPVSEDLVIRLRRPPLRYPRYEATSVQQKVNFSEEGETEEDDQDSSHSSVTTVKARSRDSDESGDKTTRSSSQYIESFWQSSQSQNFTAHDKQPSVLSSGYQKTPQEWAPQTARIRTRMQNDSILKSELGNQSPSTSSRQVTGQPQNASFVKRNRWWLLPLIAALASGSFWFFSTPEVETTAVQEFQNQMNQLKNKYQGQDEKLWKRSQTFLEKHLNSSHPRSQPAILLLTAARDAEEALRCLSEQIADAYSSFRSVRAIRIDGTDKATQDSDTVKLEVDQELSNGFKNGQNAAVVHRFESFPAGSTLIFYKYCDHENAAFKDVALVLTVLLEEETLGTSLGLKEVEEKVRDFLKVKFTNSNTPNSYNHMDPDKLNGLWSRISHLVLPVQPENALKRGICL
The target in test [20] is Alpha-bungarotoxin (Bungarus multicinctus) (UniProt P60615). As to the kind of experiment: alpha-bungarotoxin binders on microarray, profiling panel, artefact control for SMM control protein annotation, biochemical, small-molecule microarray, Alexa647 label, 635/667 nm fluorescence (AID 1117). Conditions: alpha-BTX-A647 binding fluorescence, higher = more signal.
Sequence of Alpha-bungarotoxin (Bungarus multicinctus) (P60615 whole entry, looked up): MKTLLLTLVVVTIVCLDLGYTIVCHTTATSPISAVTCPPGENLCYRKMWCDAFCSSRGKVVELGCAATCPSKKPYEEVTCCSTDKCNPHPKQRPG

Sequence of Left-right determination factor 2 (Homo sapiens) (O00292 whole entry, looked up): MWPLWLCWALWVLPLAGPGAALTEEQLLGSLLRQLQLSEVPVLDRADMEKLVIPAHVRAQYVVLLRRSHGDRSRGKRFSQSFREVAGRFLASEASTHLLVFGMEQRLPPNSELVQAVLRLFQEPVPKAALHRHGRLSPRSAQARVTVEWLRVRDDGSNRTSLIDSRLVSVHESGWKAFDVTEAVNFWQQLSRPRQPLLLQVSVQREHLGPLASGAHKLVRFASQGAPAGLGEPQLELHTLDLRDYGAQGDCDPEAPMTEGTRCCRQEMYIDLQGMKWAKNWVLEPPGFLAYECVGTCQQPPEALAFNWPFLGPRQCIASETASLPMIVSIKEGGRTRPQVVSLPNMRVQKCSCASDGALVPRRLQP
Sequence of Dickkopf-related protein 1 (Homo sapiens) (O94907 whole entry, looked up): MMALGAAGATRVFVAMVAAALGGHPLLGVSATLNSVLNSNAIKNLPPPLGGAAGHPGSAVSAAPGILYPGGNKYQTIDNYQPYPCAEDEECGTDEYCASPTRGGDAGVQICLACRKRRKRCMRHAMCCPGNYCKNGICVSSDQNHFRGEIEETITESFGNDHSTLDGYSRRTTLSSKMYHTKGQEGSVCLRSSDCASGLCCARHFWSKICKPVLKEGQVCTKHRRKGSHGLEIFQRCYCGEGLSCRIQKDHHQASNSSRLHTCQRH

For `CCOC(=O)C[C@H]1[C@H](OC(=O)c2cc3ccccc3oc2=O)[C@@H](NC(=O)c2ccccc2)c2cc(OCCCO)ccc2N1C(=O)Cc1ccc(OC)cc1`, the composite z-score in test [1] was 0.575; in [2] it was 0.33; in test [3], -0.194; in [5], 0.905; in test [6], 0.714; in test [7], 0.433. For the same compound, the composite z-score in [8] turned out to be 0.909; in [9], 0.511; in test [10], 0.506; in test [11], 0.378; in [13], 0.357; in test [14], 0.163. Further, the composite z-score is -0.422 in test [15]; -0.182 in test [16]; -0.138 in [17]; 0.23 in test [18]; 0.44 in test [19]; 0.693 in [20]. Moreover, the z-score is -1.78 (inactive) in test [4] and -0.824 in test [12].

Take `CCOC(=O)C[C@H]1[C@H](OC(=O)c2ccc(C(=O)c3ccccc3)cc2)[C@@H](NC(=O)Cc2ccc(OC)cc2)c2cc(OCCCO)ccc2N1C(=O)Cc1ccc(OC)cc1`: the composite z-score in test [1] was 0.276; in test [2], 0.676; in test [3], 0.949; in test [5] it was 0.371; in test [6], 0.283; in [7], -0.137. The composite z-score was 0.321 in test [8]; -0.177 in [9]; 0.962 in test [10]; 1.06 in test [11]; 0.39 in test [13]; 1.31 in test [14]. The composite z-score in test [15] was 0.655; in [16], -0.0643; in [17], -0.156; in [18], 1.1; in test [19], 0.743; in [20], 0.978. In addition, the values for the z-score in test [4] and in [12] were -1.52 (inactive) and -1.06, respectively.

On to `Cc1ccc(S[C@]2(C(=O)NCCN3CCOCC3)CC(=O)N(Cc3cc(C(F)(F)F)cc(C(F)(F)F)c3)[C@@H]2c2ccc(CO)cc2)cc1`, for which the composite z-score in test [1] is 1.71; in test [2], 0.523; in test [3], 0.866; in test [5] it was -0.703; in test [6] it was -1.45; in [7] it was -1.19. Besides, the composite z-score in test [8] was -1.15; in test [9], -1.05; in test [10], 0.156; in test [11], -0.233; in test [13], -1.13; in test [14], -0.411. For the same compound, the composite z-score is -0.132 in [15]; -0.175 in test [16]; -0.153 in test [17]; 0.455 in test [18]; -0.998 in [19]; -0.842 in [20]. Besides, the z-score in [4] is -0.688 (inactive); in test [12] it was -0.429.

As to `C=C(CCCC)/C(=C/C[C@H](OC(=O)c1ccncc1)c1ccc(CO)o1)c1cnc2ccccc2c1`, the composite z-score in test [1] is 1.14; in test [2], 0.248; in test [3], -0.0775; in [5], 1.09; in test [6], 1.19; in test [7], 0.474. Besides, the composite z-score in test [8] turned out to be 1.46; in test [9] it was 0.823; in test [10], 1.46; in test [11] it was 0.229; in [13], 0.429; in [14] it was 0.697. Besides, the composite z-score is 0.244 in test [15]; -0.0236 in [16]; 0.0898 in [17]; 0.995 in [18]; 0.731 in [19]; 1.8 in [20]. In addition, the z-score in test [4] was -0.964 (inactive); in test [12], -1.89.

On to `O=C1O[C@H](c2ccccc2)[C@H](c2ccccc2)N2[C@H]1[C@@H](C(=O)NC[C@H](O)c1ccccc1)[C@]1(C(=O)Nc3ccc(C#CC4(O)CCCCCC4)cc31)[C@H]2c1ccc(O)cc1`, for which the composite z-score in [1] is 0.59; in [2], 0.601; in test [3], 0.471; in test [5], 1.05; in [6] it was 1.15; in [7], 0.251. Also, the composite z-score in test [8] was 0.715; in [9] it was 0.324; in [10], -0.0905; in test [11] it was 1.35; in [13] it was 0.462; in [14] it was 0.612. The composite z-score in test [15] was 0.107; in test [16] it was -0.0542; in test [17] it was -0.0769; in test [18] it was 0.528; in test [19] it was 1.08; in test [20], 1.34. In addition, the z-score was 1.13 (inactive) in test [4] and 0.34 in test [12].
